For some assays here: Potency and affinity values are given separately.
Key:
Parameters in all cases: scale not given: direction of the effect not stated beside the values
[1] = biological target: Protein translocase subunit SecA (Escherichia coli (strain K12)) (UniProt P10408); assay: Assay to Identify E. coli SecA ATPase Inhibitors; format: functional; settings: 30 µM
[2] = biological target: T1, Ubiquitin-activating enzyme e1, putative (Leishmania donovani (strain BPK282A1)) (UniProt E9BSI1); assay: Leishmania donovani Ubiquitin Activating Enzyme (LdE1); format: functional; settings: 30 µM
T1 sequence (whole entry): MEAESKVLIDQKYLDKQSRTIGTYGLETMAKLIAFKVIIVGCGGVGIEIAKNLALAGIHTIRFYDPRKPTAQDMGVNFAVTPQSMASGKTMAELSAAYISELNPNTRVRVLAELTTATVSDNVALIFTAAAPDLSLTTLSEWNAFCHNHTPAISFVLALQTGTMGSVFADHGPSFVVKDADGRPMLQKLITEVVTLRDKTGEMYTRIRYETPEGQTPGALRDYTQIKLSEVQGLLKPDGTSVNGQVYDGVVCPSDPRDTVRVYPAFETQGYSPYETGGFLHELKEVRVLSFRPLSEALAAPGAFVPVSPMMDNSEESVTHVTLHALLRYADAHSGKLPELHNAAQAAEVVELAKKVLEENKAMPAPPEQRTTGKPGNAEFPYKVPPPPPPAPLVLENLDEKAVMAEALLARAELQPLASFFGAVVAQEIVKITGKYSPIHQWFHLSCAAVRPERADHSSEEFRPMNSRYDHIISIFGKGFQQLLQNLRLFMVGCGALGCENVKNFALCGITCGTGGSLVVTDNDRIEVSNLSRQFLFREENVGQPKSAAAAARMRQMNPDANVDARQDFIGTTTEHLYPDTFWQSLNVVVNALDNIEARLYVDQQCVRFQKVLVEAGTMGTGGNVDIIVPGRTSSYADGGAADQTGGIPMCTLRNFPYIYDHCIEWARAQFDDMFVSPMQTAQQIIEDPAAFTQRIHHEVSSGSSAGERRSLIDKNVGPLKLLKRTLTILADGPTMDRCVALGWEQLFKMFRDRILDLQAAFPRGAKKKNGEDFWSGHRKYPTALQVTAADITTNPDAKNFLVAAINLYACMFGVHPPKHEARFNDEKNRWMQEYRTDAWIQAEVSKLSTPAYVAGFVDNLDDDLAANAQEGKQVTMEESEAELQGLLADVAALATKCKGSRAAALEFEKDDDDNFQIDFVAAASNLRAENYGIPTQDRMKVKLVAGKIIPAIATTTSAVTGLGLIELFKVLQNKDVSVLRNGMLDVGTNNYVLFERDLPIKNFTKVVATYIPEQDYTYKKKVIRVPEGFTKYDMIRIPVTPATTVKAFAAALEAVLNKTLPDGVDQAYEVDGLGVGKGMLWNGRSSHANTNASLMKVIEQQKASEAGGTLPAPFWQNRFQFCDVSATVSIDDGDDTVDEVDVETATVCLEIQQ

[3] = biological target: AMP-activated protein kinase, AMPK (Homo sapiens) (UniProt P54646+O43741+P54619+Q9UGJ0+Q9Y478+Q13131+Q9UGI9); assay: AMP-dependent Kinase enzyme assay. An in vitro enzyme assay that detects ADP turnover that is directly proportional to AMPK activity. This uses naive AMPK that is activated during the assay with MK-8722; format: functional; settings: 30 µM
[4] = biological target: Sialic acid-binding Ig-like lectin 9 (Homo sapiens) (UniProt Q9Y336); assay: Hs-Siglec9 ALPHAscreen SOP 20170721; settings: 10 µM
Trypanosoma cruzi = assay: Trypanosoma cruzi phosphomannomutase and mannose-1-phosphate guanylyltransferase assay; format: functional; settings: 10 µM
[5] = biological target: T2, Arginase-2, mitochondrial (Homo sapiens) (UniProt P78540); assay: in vitro enzyme assay to detect the production of urea directly proportional to the activity of Arginase II; format: functional; settings: 33.3 µM; further: in the data most compounds retested in dose-response had high values
T2 sequence (whole entry): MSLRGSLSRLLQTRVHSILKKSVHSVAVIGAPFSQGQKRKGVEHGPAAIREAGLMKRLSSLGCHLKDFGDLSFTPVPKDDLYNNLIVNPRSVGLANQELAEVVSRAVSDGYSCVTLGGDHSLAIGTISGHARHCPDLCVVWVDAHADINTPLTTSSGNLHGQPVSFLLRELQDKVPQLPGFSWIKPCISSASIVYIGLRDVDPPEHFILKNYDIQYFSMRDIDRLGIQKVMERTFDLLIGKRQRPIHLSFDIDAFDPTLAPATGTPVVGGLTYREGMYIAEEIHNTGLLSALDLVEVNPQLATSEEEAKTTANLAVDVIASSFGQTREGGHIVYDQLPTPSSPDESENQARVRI

[6] = biological target: T3, Proteasome subunit beta (Trypanosoma cruzi) (UniProt O96673); assay: Trypanosoma cruzi proteasome chymotrypsin-like activity (TcProtChymo) assay.; further: in the data most compounds retested in dose-response had high values; format: functional; settings: 9.37 µM
T3 sequence (whole entry): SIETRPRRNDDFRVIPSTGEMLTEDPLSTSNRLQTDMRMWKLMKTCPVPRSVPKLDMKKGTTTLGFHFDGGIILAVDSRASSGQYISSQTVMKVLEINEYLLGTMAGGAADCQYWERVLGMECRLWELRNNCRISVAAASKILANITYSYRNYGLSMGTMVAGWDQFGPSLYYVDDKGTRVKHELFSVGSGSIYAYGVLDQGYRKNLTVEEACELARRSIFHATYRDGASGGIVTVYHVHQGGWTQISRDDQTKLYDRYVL

Homo sapiens = species on record: Homo sapiens; assay: To identify inhibition of the IFN signalling (Jak-Stat) pathway via expression of an eGFP reporter gene under the control of an IFN-stimulated response element (ISRE) containing MxA promoter.; format: functional; settings: 30 µM
[7] = biological target: T4, Tyrosyl-tRNA synthetase, putative (Trypanosoma cruzi (strain CL Brener)) (UniProt Q4DSP6); assay: Trypanosoma cruzi tyrosyl tRNA synthetase (TcYRS) _High Tyrosine SOP; format: functional; settings: 30 µM; further: in the data most compounds retested in dose-response had high values
T4 sequence (whole entry): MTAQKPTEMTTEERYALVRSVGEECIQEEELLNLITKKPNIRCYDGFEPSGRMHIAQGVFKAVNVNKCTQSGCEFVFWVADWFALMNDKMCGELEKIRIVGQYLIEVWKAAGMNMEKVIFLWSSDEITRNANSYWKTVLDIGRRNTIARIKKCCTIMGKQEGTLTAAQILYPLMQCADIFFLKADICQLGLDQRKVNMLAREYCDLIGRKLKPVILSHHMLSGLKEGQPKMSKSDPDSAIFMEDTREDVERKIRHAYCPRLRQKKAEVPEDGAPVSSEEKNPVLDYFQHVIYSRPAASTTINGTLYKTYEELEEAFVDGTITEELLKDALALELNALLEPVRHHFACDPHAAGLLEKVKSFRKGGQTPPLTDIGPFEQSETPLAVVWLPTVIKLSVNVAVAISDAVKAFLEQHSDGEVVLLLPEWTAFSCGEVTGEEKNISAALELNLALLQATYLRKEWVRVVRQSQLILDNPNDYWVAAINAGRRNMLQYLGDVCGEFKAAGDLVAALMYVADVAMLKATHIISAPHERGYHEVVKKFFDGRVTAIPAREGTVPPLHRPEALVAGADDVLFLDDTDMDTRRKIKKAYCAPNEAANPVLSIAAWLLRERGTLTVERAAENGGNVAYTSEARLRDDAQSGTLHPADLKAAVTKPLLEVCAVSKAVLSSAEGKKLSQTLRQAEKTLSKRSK

[8] = biological target: T4, Tyrosyl-tRNA synthetase, putative (Trypanosoma cruzi (strain CL Brener)); assay: Trypanosoma cruzi tyrosyl tRNA synthetase (TcYRS) SOP; format: functional; settings: 30 µM
[9] = biological target: Chromo domain-containing protein 1 (Saccharomyces cerevisiae (strain ATCC 204508 / S288c) (Baker's yeast)) (UniProt P32657); assay: ScCHD-1 Enzyme Inhibition Assay; format: functional; settings: 30 µM; further: in the data most compounds retested in dose-response had high values
Sequence of Chromo domain-containing protein 1 (Saccharomyces cerevisiae (strain ATCC 204508 / S288c) (Baker's yeast)) (P32657 whole entry, the tested form may be a part): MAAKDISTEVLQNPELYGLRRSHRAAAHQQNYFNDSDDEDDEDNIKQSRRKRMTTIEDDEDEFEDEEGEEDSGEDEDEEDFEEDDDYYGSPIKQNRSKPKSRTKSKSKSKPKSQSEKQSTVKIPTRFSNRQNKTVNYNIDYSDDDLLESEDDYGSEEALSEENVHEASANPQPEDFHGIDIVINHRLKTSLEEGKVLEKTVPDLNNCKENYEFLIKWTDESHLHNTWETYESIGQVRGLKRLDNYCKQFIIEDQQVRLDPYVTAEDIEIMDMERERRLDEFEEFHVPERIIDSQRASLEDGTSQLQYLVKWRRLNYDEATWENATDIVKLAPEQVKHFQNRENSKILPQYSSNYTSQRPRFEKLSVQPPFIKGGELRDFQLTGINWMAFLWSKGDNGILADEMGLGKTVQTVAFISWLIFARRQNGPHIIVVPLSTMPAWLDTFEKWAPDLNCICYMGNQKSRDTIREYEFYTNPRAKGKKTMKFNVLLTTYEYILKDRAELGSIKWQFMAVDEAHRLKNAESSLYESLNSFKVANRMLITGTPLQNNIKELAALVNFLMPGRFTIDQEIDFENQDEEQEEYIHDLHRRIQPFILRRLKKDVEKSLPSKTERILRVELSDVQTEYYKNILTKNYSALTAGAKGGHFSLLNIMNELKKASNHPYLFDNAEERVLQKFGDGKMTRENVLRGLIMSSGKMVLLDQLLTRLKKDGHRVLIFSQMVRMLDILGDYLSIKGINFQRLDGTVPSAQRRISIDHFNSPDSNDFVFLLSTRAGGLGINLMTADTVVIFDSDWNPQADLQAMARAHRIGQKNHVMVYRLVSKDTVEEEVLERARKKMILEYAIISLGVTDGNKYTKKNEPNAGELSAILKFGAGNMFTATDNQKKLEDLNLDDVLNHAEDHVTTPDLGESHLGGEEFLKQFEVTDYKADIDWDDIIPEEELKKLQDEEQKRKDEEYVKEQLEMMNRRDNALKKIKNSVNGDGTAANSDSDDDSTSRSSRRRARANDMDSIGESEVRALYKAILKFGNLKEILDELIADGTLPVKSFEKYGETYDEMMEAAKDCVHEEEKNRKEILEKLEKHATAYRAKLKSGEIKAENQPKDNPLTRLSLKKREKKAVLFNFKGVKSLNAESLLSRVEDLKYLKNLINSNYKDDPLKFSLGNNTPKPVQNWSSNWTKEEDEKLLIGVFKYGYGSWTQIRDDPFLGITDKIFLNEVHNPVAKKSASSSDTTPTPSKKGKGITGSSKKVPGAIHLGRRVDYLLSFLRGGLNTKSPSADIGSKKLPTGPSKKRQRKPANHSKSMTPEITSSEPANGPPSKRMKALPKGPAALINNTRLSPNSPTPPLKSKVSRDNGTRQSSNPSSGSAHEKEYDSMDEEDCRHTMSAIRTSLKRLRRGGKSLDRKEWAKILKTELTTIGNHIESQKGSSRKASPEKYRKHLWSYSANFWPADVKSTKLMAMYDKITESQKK

Sequence of Protein translocase subunit SecA (Escherichia coli (strain K12)) (P10408 whole entry): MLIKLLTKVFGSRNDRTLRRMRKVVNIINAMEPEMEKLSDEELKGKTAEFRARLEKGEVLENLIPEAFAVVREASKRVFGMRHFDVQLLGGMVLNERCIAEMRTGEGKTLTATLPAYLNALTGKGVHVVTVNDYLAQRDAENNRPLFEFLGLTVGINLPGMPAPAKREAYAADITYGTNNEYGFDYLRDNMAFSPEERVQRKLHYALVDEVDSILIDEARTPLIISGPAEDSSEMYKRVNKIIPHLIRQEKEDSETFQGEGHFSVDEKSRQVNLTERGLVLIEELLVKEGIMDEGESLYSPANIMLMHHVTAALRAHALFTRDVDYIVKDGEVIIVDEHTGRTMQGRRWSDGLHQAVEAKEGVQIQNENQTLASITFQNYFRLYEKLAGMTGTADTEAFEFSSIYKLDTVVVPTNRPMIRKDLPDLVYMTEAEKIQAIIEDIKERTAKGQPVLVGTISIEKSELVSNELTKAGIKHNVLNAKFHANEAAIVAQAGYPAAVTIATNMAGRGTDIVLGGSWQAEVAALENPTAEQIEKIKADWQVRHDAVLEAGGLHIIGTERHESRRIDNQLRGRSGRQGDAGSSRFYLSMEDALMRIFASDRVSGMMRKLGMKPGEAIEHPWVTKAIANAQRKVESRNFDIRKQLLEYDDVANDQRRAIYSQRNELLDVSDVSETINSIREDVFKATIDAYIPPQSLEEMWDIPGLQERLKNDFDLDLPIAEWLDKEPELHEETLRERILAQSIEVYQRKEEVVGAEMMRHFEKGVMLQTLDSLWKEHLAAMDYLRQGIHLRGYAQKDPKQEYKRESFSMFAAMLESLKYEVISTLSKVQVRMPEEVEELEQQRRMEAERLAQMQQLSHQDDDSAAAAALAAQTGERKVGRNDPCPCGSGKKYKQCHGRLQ
Sequence of Sialic acid-binding Ig-like lectin 9 (Homo sapiens) (Q9Y336 whole entry): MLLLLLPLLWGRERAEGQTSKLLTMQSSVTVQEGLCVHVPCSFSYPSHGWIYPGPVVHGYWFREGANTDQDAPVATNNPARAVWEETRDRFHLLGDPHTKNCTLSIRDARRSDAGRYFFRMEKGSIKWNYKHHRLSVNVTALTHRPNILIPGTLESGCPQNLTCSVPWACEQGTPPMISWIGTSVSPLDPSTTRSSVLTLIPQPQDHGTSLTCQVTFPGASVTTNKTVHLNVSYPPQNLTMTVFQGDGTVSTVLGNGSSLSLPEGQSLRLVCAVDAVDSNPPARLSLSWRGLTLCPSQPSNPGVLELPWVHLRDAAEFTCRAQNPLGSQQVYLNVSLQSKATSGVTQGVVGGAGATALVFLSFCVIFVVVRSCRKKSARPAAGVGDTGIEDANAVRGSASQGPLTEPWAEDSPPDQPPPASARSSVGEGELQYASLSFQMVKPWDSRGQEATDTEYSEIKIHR

Row | Structure (SMILES) | Percent Effect [1] [%] | Percent Effect [2] [%] | Percent Effect [3] [%] | Percent Effect [4] [%] | Percent Effect (Trypanosoma cruzi) [%] | Percent Effect [5] [%] | Percent Effect [6] [%] | Percent Effect (Homo sapiens) [%] | Percent Effect [7] [%] | Percent Effect [8] [%] | Percent Effect [9] [%]
1 | COC(=O)c1sccc1NC(=O)C1CCCN1C(=O)c1ccco1 (configuration not stated) | -0.782 | -15.3 | 13.2 | -14.9 | -8.84 | -3.53 | 20.4 | 1.28 | -3.16 | 2.56 | -2.51
2 | CCC(=O)N1CCN(C(=O)CCn2cccn2)CC1 | -1.61 | 24.3 | -7.17 | 0.998 | 6.96 | 0.554 | 8.62 | 5.89 | 6.93 | 25.6 | -6.76
3 | COCC1c2nnn(CC3CC3)c2CCN1C(=O)c1ccnnc1 (configuration not stated) | -5.05 | 21.6 | -7.32 | 32.8 | 3.81 | 3.23 | 3.86 | -2.31 | 6.45 | 13.6 | -10.1
4 | COCCN1CCc2cc(C(=O)N(C)C)c(NCC3CC3)nc2CC1 | -8.99 | 2.7 | 1.27 | -1.99 | -5.38 | -1.24 | 8.5 | -19.8 | 2.15 | 11.1 | -0.0365
5 | CC(C)(C)C(=O)Cn1nc(-c2ccccc2F)ccc1=O | -3.18 | 6.67 | 5.01 | 9.44 | 0.393 | -10 | 16.6 | 5.03 | 5.29 | 10.3 | -6.12
6 | O=C(COc1ccccc1)N1CCC[C@]2(C[C@H](OCC3CC3)CO2)C1 | -0.456 | 7.79 | 0.996 | -3.06 | -3.45 | 14.8 | 22.1 | 3.98 | 8.47 | 16.7 | -7.91
7 | CCC1=N[C@@]2(CC[C@@H]3CN(C(=O)NC(C)C)C[C@@H]32)C(=O)N1C | -5.93 | 18.9 | -5.97 | 2.32 | 3.12 | 2.92 | 10.9 | 1.5 | 3.96 | 18.3 | -6.51
8 | c1ccc(CN2CCc3ncnc(-c4ccsc4)c3CC2)nc1 | -4.91 | 0 | 2.79 | 8.34 | -2.83 | 5.41 | 22.7 | -21 | 2.16 | 7.69 | 3.65
9 | COc1ccc(N2CCC(C(=O)/N=c3/[nH]ccs3)CC2)nn1 | -5.79 | 1.33 | 5.74 | 6.32 | 0.589 | -13.9 | 11.3 | 44.8 | 5.29 | 12.8 | -12.7
10 | CCC(=O)N1CCC2(COCc3c(C)nc(N(C)C)nc32)C1 (configuration not stated) | -9.59 | 0 | 0.948 | 16.9 | -0.586 | -0.417 | 10.7 | 4.78 | 0 | 3.66 | -4.5
11 | O=C(CC1CCCC1)NCCn1ccc(-c2ccccn2)n1 | -2.17 | 2.6 | 9.65 | 12 | -3.85 | 0.645 | -2.09 | -8.59 | 2.12 | 6.41 | -2.03
12 | Cc1nc(NC2CCCC2)cc(C2CCN2C(=O)c2ccccc2)n1 (configuration not stated) | -6.88 | 4.05 | 3.55 | 0.412 | 3.16 | -1.62 | 6.08 | -2.7 | 1.07 | 3.9 | -22.1
13 | CN1C(=O)C(C)(C)COc2cc(NS(=O)(=O)Cc3ccccc3)ccc21 | -1.91 | 16.4 | -12.8 | -8.62 | 3.72 | -2.73 | 15.6 | 57.7 | 7.53 | 12.5 | -6.62
14 | COC(=O)c1ccc(S(=O)(=O)NCc2cccnc2N(C)C)cc1 | -2.49 | 17.7 | 0.13 | -11 | -8.59 | -4.18 | 4.67 | 66.2 | -16.3 | 16.5 | -6.7
15 | O=C(O)CCc1cc2n(n1)CCCN(C(=O)c1ccc3cc[nH]c3c1)C2 | -2.97 | 16.2 | -5.19 | 10.7 | 4.05 | 10.5 | 11.9 | -2.64 | 7.94 | 17.1 | -3.38
16 | Cc1nc(N2CCOCC2)nc2c1CCN(C(=O)NC1CCCC1)CC2 | -0.181 | 6.67 | -1.67 | -6.84 | -11 | -6.16 | 19.2 | 0.0839 | -2.12 | 0 | -10.6
17 | CCc1nc(C2CCCN2C(=O)CCc2cccs2)no1 (configuration not stated) | -3.51 | -2.7 | -4.68 | 4.58 | -3.81 | 1.29 | -4.49 | 3.17 | -0.99 | -8.54 | -2.06
18 | COCCN1CCc2cc(C(=O)NCC3CC3)c(NC(C)C)nc2CC1 | -2.06 | 8 | 4.16 | 9.64 | -1.74 | -27.8 | 13.2 | 55.7 | 1.04 | 12.5 | -10.2
19 | Cn1cnnc1S(=O)(=O)C1CCN(S(=O)(=O)c2ccc(F)c(Cl)c2)CC1 | -0.452 | -5.48 | 9.53 | -2.11 | -1.37 | 1.36 | 7.1 | 8.21 | -1.07 | 0 | -1.74
20 | O=C(CN(C1=NCCCC1)c1ccccc1)c1ccccc1 | -3.17 | -2.63 | 3.38 | -3.96 | -3.21 | -7.1 | 7.96 | -2.85 | -3.19 | -10.4 | -5.81
21 | c1cnc(-c2nc(CN3CCC(c4ccn[nH]4)CC3)cs2)nc1 | -1.4 | 13.5 | -30.2 | 15 | 2.32 | 1.66 | 2.15 | -0.446 | 7.92 | 23.2 | -3.65
22 | CCc1nc(CC(=O)Nc2cnn(CC3CCCO3)c2)cs1 (configuration not stated) | -2.62 | 8.11 | -12.1 | -2.05 | -0.965 | -1.43 | 7.59 | 0.276 | -4.76 | -2.44 | -1.6

From ChEMBL document CHEMBL3988442, “University of Dundee, Small-Polar-MMV Screening Library” (2021)
